ΔTm data for 36 molecules are collected here from ChEMBL document CHEMBL5308504, “Tm Shift (DSF) assay results for EUbOPEN Chemogenomics Library” (2023).

Values joined by “and” are separate entries in the source; they are usually repeats but may differ in a detail not shown here. Equal entries are not always repeated.

As usually defined, the ΔTm is the change in melting temperature against a reference sample.

The target of assay [1] is Bromodomain-containing protein 4 (Homo sapiens) (UniProt O60885). To be noted: Compound concentration 20.0 uM, Protein concentration 2.0 uM, Result type QC Liability.
Assay [2] concerns the target T1, Transcription intermediary factor 1-alpha (Homo sapiens) (UniProt O15164).
T1 sequence (whole entry): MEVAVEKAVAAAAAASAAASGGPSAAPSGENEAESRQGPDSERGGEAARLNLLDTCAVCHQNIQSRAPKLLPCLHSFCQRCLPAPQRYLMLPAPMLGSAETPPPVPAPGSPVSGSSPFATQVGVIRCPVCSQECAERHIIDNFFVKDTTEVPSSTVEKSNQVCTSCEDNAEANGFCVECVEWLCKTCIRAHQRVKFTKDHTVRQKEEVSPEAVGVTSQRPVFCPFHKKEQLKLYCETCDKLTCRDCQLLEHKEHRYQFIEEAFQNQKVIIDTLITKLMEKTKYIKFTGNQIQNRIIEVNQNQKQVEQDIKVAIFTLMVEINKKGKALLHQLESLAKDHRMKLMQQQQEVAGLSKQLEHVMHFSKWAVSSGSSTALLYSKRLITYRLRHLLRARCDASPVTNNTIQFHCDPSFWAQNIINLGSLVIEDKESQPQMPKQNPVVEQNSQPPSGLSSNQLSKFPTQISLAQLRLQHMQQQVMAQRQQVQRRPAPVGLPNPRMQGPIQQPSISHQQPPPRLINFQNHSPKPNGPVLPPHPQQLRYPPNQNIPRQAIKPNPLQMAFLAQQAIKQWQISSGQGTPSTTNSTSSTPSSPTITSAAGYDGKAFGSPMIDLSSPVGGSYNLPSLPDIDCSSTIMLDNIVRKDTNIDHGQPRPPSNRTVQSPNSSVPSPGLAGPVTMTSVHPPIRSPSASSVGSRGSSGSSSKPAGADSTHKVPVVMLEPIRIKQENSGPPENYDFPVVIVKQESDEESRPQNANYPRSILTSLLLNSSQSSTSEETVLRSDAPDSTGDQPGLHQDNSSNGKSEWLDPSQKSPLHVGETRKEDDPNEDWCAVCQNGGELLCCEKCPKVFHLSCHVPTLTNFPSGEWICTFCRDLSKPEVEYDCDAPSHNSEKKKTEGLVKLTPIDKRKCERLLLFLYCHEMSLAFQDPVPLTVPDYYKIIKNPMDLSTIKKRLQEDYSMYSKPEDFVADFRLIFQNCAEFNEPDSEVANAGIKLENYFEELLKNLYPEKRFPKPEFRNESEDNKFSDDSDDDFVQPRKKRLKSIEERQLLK
To be noted: Compound concentration 20.0 uM, Protein concentration 2.0 uM, Result type QC Liability.

Consider `CC(C=CC1=C(C)CCCC1(C)C)=CC=CC(C)=CC(=O)O`, for which the results for the ΔTm in assay [1] and in assay [2] were -5.12 °C and -4.24 °C, respectively.
The corresponding values for `Cn1c(C(=O)N[C@@H](CO)c2ccc(C(=O)O)cc2)cc2cc(Cl)ccc21` are 0.27 °C and 0.31 °C.
Turning to `Cn1nccc1-c1ccc(Sc2cccc(C3(C(N)=O)CCOCC3)c2)cc1`, the shift in melting temperature (ΔTm) in assay [1] was -0.19 °C; in assay [2], 0.56 °C.
The corresponding values for `CNC(=O)c1cccc(-c2ccc3c(N4CCOC[C@@H]4C)nc(N4CCOC[C@@H]4C)nc3n2)c1` are -1.42 °C and -1.47 °C.
On the same counts, the results for `Cc1cc(C)nc(Nc2ncc(C(=O)NCCc3c(C)[nH]c4ccccc34)cn2)c1` are -0.8 °C and -1.3 °C.
Take `Cc1cc2c(-c3ccco3)cnc(N[C@@H]3CCN(C)C[C@H]3C(=O)NC3CCCCC3)c2[nH]c1=O`: the ΔTm in assay [1] was 13.3 °C; in assay [2], -4.37 °C.
On the same counts, the results for `CC#CCC(C)[C@H](O)/C=C/[C@@H]1[C@H]2C/C(=C/CCCC(=O)O)C[C@H]2C[C@H]1O` (some centres not stated) are -2.19 °C and 0.19 °C.
With `Cc1cc([N+](=O)[O-])c(NS(=O)(=O)c2cccc(C(=O)O)c2)cc1-c1cccnc1`, the values for the ΔTm in assay [1] and in assay [2] were -0.44 °C and -2.82 °C, respectively.
On to `COc1cc(CN(CCN)C(=O)N[C@@H](C)c2ccccc2)ccc1OCc1ccccc1`, for which the thermal shift (ΔTm) was -1.26 °C in assay [1] and -0.9 °C in assay [2].
The corresponding values for `O=C(O)CCCCN(CCc1ccccc1OCc1ccc(CCc2ccccc2)cc1)Cc1ccc(C(=O)O)cc1` are -0.88 °C and 0.09 °C.
On the same counts, the results for `COc1ncc(-c2cc(-c3ncc(CN4C[C@@H](C)O[C@@H](C)C4)o3)c3cn[nH]c3c2)cc1NS(C)(=O)=O` are 0.37 °C and -1.87 °C.
In the case of `COc1cc(C(N)=O)ccc1Nc1ncc2c(n1)N(CCC(C)C)[C@H](C)C(=O)N2C`, the results for the ΔTm in assay [1] and in assay [2] were 6.98 °C and -0.48 °C, respectively.
With `Cc1cc(OCc2nc3ccccc3s2)ccc1NC(=O)Nc1ccc(Cl)c(Cl)c1`, the ΔTm in assay [1] is 0.28 °C; in assay [2], -0.82 °C.
As to `Cc1nsc(Nc2cnc(C(F)(F)F)cn2)c1C(=O)Nc1ccc(O[C@H]2CCCN(CC(F)(F)F)C2)nc1`, the thermal shift (ΔTm) is 1.66 °C in assay [1] and -2.89 °C in assay [2].
On the same counts, the results for `O=C(N[C@H](Cc1ccccc1)C(=O)O)c1cccc(OCc2cccnc2)c1` are -1.53 °C and -0.73 °C.
With `Cc1ccc(NS(=O)(=O)c2ccc3c(c2)C2C=CCC2C(c2ccc(C(=O)O)cc2)N3)cc1C` (configuration not stated), the thermal shift (ΔTm) in assay [1] is -2.09 °C; in assay [2] it was -2.63 °C.
For the molecule `C[S+]([O-])c1ccc(-c2nc(-c3cccc(I)c3)c(-c3ccncc3)[nH]2)cc1` (configuration not stated), the ΔTm in assay [1] is -3.51 °C; in assay [2], -2.56 °C.
On the same counts, the results for `CCC(C)(C)CC[C@H](NC(=O)N1CCOCC1)C(=O)NC1(C#N)CCN(C)CC1` are -0.41 °C and 0.53 °C.
For `CN[C@@H](C)C(=O)N[C@H](C(=O)N1CCC[C@H]1C(=O)Nc1sc(-c2ncco2)nc1-c1ccccc1)C1CCCCC1`, the results for the ΔTm in assay [1] and in assay [2] were -2.68 °C and -2.9 °C, respectively.
On the same counts, the results for `CC[C@@H](Nc1c(C#N)c(-c2ccc(-c3cccc(C)c3F)cc2)nc2cnccc12)C(=O)O` are -1.25 °C and -1.3 °C.
On the same counts, the results for `CCc1ccc(N(CC(C)C)S(=O)(=O)c2ccc(OCC3CCOCC3)c(CO)c2)cc1` are -3.99 °C and -0.46 °C.
As to `Cn1cnc(Cn2ccc3ccc(CNCc4[nH]c5ccccc5c4[C@H]4NC(=O)c5ccc(O)cc54)cc32)c1`, the ΔTm in assay [1] was found to be 0.36 °C; in assay [2], 0.2 °C.
On the same counts, the results for `O=C(CCSCc1ccco1)NNC(=O)N1Cc2ccccc2Oc2ccc(Cl)cc21` are -3.5 °C and -1.32 °C.
For `CC(C)(C)NC(=O)c1cncn1C1CCN(c2ccc(-c3nnc(C(F)(F)F)o3)cn2)CC1`, the values for the ΔTm in assay [1] and in assay [2] were -0.5 °C and 0.46 °C, respectively.
On the same counts, the results for `CCC(=O)N[C@H]1CC[C@@H](C(=O)N(C)c2ccc(-c3nc4ccccc4o3)cc2)C1` are 0.09 °C and 0.23 °C.
The corresponding values for `COc1ccc(CC[C@@H](OC(=O)[C@H]2CCCCN2C(=O)[C@@H](c2cc(OC)c(OC)c(OC)c2)C2CCCCC2)c2cccc(OCCN3CCOCC3)c2)cc1OC` are -4.83 °C and -1.63 °C.
The corresponding values for `C/C(=C\C(=O)Nc1ccccc1C(=O)O)c1ccc2ccccc2c1` are -0.82 °C and 0.61 °C.
As to `Cc1ccc(C(=O)Nc2cc(N3CCN(C)CC3)cc(C(F)(F)F)c2)cc1-n1cc(-c2cnn(C)c2C)nn1`, the ΔTm was -2.13 °C in assay [1] and -1.79 °C in assay [2].
The corresponding values for `COc1cc(-c2cc3ncccc3c(OC[C@H]3CNC(=O)C3)n2)cc(OC)c1OC1CCOCC1` are -1.76 °C and -2.27 °C.
The corresponding values for `C=CC1C[C@]1(NC(=O)[C@@H]1C[C@@H](Oc2cc(-c3csc(NC(=O)C(C)C)n3)nc3c(Br)c(OC)ccc23)CN1C(=O)[C@@H](NC(=O)OC1CCCC1)C(C)(C)C)C(=O)O` (some centres not stated) are 1.06 °C and 2.85 °C.
For `O=C(O)Cc1ccc(CCNS(=O)(=O)c2ccc(Cl)cc2)cc1`, the values for the ΔTm in assay [1] and in assay [2] were -1.74 °C and -0.53 °C, respectively.
On the same counts, the results for `COc1ccc(COc2ccc(Cc3cnc(N)nc3N)cc2OC)cc1` are -1.17 °C and -1.22 °C.
Take `COc1cc(C(=O)NCCOCCOCCOCC(=O)N[C@H](C(=O)N2C[C@H](O)C[C@H]2C(=O)NCc2ccc(-c3scnc3C)cc2)C(C)(C)C)ccc1Nc1ncc(C(F)(F)F)c(Oc2cccc3c2C(=O)CC3)n1`: the results for the ΔTm in assay [1] and in assay [2] were -0.02 °C and 2.06 °C, respectively.
The corresponding values for `Cn1ccc(Cn2cnc(-c3ccc(F)cc3)c2-c2ccnc3[nH]ccc23)n1` are -1.68 °C and -3.2 °C.
The corresponding values for `CN[C@@H](C)C(=O)N[C@H](C(=O)N1CCC[C@H]1c1nc(C(=O)c2ccc(F)cc2)cs1)C1CCCCC1` are -3.21 °C and -1.98 °C.
As for `Cc1c(NC(=O)COc2ccc(Cl)cc2C(=O)c2cc(F)cc(C(F)(F)F)c2)ccc(C(=O)O)c1F`, the ΔTm in assay [1] was -0.11 °C and -0.42 °C; in assay [2] it was 0.4 °C and 0.46 °C.
